High-throughput results as filed in PubChem.
Compounds with a hit are over-represented: about 4.1% of the library has one in this group of screens.
p-CIP stab down – lowers stability of the mouse p/CIP coactivator protein. Q05BA5. F442A p/CIP-EGFP cells, EGFP fluorescence, 16 h. decrease of EGFP signal, % at 10 µM. 290,000 tested, 0.01% active. AID 1984;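 active = EGFP signal decrease of at least 30% at 10 µM or well 3 SD below plate mean, unless failing retest; inactive = the rest, including hits failing retest or dose response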
Target sequence (Q05BA5 1-1403): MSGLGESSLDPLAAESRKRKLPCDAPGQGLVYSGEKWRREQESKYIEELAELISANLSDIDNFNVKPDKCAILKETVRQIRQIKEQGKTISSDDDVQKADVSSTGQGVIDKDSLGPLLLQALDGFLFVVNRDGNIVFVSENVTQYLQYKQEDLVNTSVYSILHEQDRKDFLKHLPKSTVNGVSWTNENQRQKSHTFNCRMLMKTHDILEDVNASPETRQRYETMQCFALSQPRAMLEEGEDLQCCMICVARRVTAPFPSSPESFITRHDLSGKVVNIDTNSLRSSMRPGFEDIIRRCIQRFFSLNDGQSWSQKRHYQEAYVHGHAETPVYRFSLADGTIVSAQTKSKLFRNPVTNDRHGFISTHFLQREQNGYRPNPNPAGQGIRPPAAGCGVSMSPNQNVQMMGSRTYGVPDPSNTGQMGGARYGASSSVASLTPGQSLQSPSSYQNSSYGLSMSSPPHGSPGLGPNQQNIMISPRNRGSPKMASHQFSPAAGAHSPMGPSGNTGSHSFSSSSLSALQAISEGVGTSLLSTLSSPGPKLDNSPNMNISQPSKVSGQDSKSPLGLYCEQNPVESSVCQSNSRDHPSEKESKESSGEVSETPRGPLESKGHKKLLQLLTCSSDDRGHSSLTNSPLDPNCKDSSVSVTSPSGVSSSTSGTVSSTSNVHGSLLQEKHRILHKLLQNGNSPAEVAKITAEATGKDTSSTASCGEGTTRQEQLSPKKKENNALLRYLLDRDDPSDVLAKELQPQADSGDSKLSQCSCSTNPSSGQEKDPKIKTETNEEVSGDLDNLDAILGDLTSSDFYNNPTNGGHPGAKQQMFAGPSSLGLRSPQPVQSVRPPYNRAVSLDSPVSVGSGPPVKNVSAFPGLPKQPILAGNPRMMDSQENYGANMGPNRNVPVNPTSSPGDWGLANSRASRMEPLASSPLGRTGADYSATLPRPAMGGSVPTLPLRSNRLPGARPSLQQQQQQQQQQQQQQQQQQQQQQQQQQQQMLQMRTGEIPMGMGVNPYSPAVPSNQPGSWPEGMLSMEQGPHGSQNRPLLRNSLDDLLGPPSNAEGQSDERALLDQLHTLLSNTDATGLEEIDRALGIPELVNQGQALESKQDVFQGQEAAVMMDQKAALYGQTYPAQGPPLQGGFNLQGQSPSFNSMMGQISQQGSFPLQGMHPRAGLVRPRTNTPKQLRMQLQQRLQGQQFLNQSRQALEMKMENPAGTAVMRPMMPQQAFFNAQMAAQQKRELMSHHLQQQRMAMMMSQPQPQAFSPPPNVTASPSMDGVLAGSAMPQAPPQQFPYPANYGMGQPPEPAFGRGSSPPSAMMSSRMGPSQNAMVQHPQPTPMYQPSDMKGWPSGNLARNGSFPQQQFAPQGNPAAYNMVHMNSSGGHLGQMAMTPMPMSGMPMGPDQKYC
FAS TE block – FAS thioesterase (human) inhibition. recombinant FAS-TE, OMFH fluorogenic substrate, fluorescence endpoint. P49327. 360,000 tested, 0.67% active. AID 602261. inhibition, % at 15 µM;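 active = compounds whose normalised, plate-corrected inhibition of enzyme fluorescence in the single-dose primary screen is 50% or more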;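 note: 0% = DMSO with enzyme and 100% = substrate without enzyme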
GRIN3A LBD mod – modulates the human NR3A ligand-binding domain | NR3A LBD differential scanning fluorimetry, Tm shift; 0% = protein alone, 100% = glycine-bound protein | 340,000 tested, 2.5% active | Tm shift relative to glycine control, % at 25 µM;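 active = melting temperature shift of at least 10% of the positive control shift, at one fixed dose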
MIN6 prolif – MIN6 beta-cell proliferation induction; MIN6 cells proliferation, ATPlite luminescence, 48 h; cells starved in 0.2% serum; 100% = growth in 10% serum; proliferation, % at 10 µM; 330,000 tested, 0.29% active; AID 2380;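 active = compounds whose signal lies at least 3.5 SD above the mean of all wells on their plate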;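 note: 0% = DMSO-treated cells in low-serum medium and 100% = 10% serum control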
MPTP inh – permeability transition pore inhibition. isolated mouse mitochondria, Ca2+ swelling absorbance, 30 min. AID 602449. inhibition, % at 10 µM. 360,000 tested, 1.4% active;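 active = inhibition of 50% or more, scaled per plate between neutral and stimulator controls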;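 note: 0% = DMSO wells given calcium and 100% = 1 mM EGTA wells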
Rh123 counter – mitochondrial membrane potential, counter-screen; isolated mitochondria, Rhodamine 123 fluorescence; shares compounds with MPTP inh; AID 624504; inhibition, % at 10 µM; 5,000 tested, 78% active; in the data active = inhibition above about 22%;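 note: 0% = DMSO vehicle and 100% = positive control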
MPTP swell DR – MPTP inhibition, dose response swelling confirmation | shares compounds with MPTP inh | isolated mitochondria swelling, absorbance | IC50, µM | 780 tested, 58% active | AID 651561; in the data active = IC50 below about 20 µM
MPTP counter DR – MPTP inhibitor counter-screen activity, dose response. shares compounds with MPTP inh. isolated mitochondria counterscreen, fluorescence read-out. IC50, µM. 780 tested, 49% active; in the data active = IC50 below about 80 µM
* marks the source's active call; other numbers are inactive results; i = inactive; . = not tested or not shown.

SMILES | p-CIP stab down | FAS TE block | GRIN3A LBD mod | MIN6 prolif | MPTP inh | Rh123 counter | others
Cc1ccc(SCCC(=O)Nc2ccc(Br)c(C)c2)cc1 | -11.7 | 30.9 | -1.6 | -5.2 | 86.3* | 91.9*
CC1CCN(c2nc3nonc3nc2Nc2ccc(F)cc2)CC1 | -12.9 | 38.7 | -7.1 | -3.7 | 73.2* | 75.4*
O=C(Nc1cccc(Cl)c1)N(CCCN1CCOCC1)Cc1ccccc1F | 6.7 | 7.0 | 3.7 | -2.7 | 95.2* | 95.2*
COCCNC(=O)C1(C)CCN(C(=O)c2nc(C)oc2C)C1 (stereo not given) | . | -6.1 | . | . | -2.5 | .
O=S1(=O)c2c(F)cccc2OC(COCc2ccccc2)CN1C1CCCC1 (stereo not given) | . | 24.6 | 1.7 | . | -2.7 | .
CCCCOCCCNc1ncnc2c1[nH]c1ccccc12 | -0.3 | -5.2 | -6.9 | -5.6 | 92.5* | 92.7*
COc1ccc(CCNCc2ccc(OCc3ccccc3)cc2)cc1 | -11.5 | -5.7 | 0.9 | -6.5 | 98.5* | -1.6 | MPTP swell DR=4.4*;MPTP counter DR=27.5*
Cc1ccc(NC(=O)C2CC(O)CN2C(=O)OCc2ccccc2)c(C)c1 (stereo not given) | -3.8 | -3.4 | -3.6 | 0.0 | -0.6 | .
CCOC(=O)Cn1c(=N)n(CCOc2ccc3ccccc3c2)c2ccccc21 | -11.2 | -3.8 | -0.3 | -3.2 | 90.7* | -0.4 | MPTP swell DR=4.02*;MPTP counter DR=26.4*
O=C(Cc1ccc(Cl)cc1)N1CCC2(CC1)NCCc1[nH]cnc12 | 4.6 | -5.3 | 0.7 | -3.3 | -1.7 | .
COc1ccc(CNCCc2ccc(Cl)cc2)cc1OCc1ccccc1 | 0.3 | -0.8 | 1.5 | -5.8 | 86.0* | 84.0*
FC(F)(F)c1nnc(-c2ccccc2)nc1Oc1ccc(Cl)cc1Cl | 2.1 | 37.4 | -6.9 | -3.7 | 70.9* | 0.8 | MPTP swell DR=14.4*;MPTP counter DR=>80
O=C(NCCc1cccs1)c1ccc(CS(=O)Cc2cccc(Cl)c2)o1 (stereo not given) | . | -2.4 | . | . | -0.8 | .
CCOc1ccccc1OCCC(=O)Nc1ccc(F)c(Cl)c1 | 4.3 | 5.7 | -2.8 | -0.8 | 1.6 | .
CN(C)Cc1csc(NC(=O)Nc2cccc(Cl)c2)n1 | . | -3.1 | . | . | 0.0 | .
O=C(O)CCNC(=S)Nc1cccc(F)c1 | 1.5 | 0.2 | -1.6 | -0.9 | 2.0 | .
O=C(OCc1ccc(Cl)c(Cl)c1)c1cccnc1Cl | -3.2 | 26.1 | 0.8 | 0.0 | 1.5 | .
C=CCN(c1ccccc1)S(=O)(=O)c1cccc(C(=O)Nc2nnc(SCC)s2)c1 | 6.3 | 8.9 | 6.0 | -1.7 | 67.3* | 66.7*
Cc1nnc(N/N=C/C(C)c2ccccc2)[nH]c1=O (stereo not given) | -2.6 | -6.9 | -2.1 | 1.4 | 1.9 | .
Cc1ccc(-c2nc3c4ccccc4ccn3c2CC2CCCCC2)cc1 | . | 15.2 | . | . | 0.7 | .
O=C(N/N=C/c1ccc(Cl)cc1Cl)c1ccc2nc[nH]c2c1 | -2.1 | -10.1 | 1.6 | -2.5 | 0.9 | .
Cc1ccc(-c2noc(CCC(=O)NCC3CCN(Cc4cccc(C)c4)CC3)n2)cc1 | 1.0 | 0.2 | -0.2 | -3.8 | 66.7* | 7.2 | MPTP swell DR=8.81*;MPTP counter DR=23.7*
Cc1cccc(S(=O)(=O)Nc2nc3ccccc3nc2Nc2ccc3c(c2)OCO3)c1 | -12.3 | 25.1 | 21.1* | -3.5 | 96.6* | 64.7*
COc1ccc(Nc2nc3ccccc3nc2NS(=O)(=O)c2cccs2)c(OC)c1 | -15.0 | -6.6 | -3.9 | -2.8 | 36.9 | .
O=[N+]([O-])c1cc(NS(=O)(=O)c2ccc(Cl)nc2)ccc1Cl | . | 12.8 | 1.0 | -3.8 | 84.7* | 96.9*
SMILES | p-CIP stab down | FAS TE block | GRIN3A LBD mod | MIN6 prolif | MPTP inh | Rh123 counter | others
O=C1c2cc(O)c(O)cc2OC(c2ccc(O)c(O)c2)C1O (stereo not given) | . | -5.5 | 0.5 | . | -0.5 | .
COc1ccc(-c2cc(=Nc3ccc(C)cc3)c3ccccc3o2)cc1 | 2.9 | 28.0 | 2.4 | -5.8 | 62.6* | 12.0 | MPTP swell DR=>100;MPTP counter DR=13.5*
CCN(CC)c1ncnc2c1sc1nc(N3CCOCC3)c3c(c12)CCC3 | 3.7 | . | . | . | . | .
CC(C)c1ccc(NC(=S)NC2CCCCCC2)cc1 | -9.0 | 16.4 | -1.4 | -6.0 | 73.8* | 87.0*
CCC(=O)c1ccccc1OCCCN1CCC(Cc2ccccc2)CC1 | -12.6 | 5.7 | 1.6 | -3.5 | 69.0* | 60.4*
N#C/C(=C(/O)c1cccc(F)c1)c1nc2ccccc2s1 | -3.7 | -7.3 | 0.6 | -5.7 | 86.9* | 85.9*
Cc1ccc(S(=O)(=O)Nc2nc3ccccc3nc2Nc2cccc(S(=O)(=O)N3CCCC3)c2)cc1 | -36.3 | 14.1 | 9.6 | -6.3 | 82.2* | 41.1*
CC(=O)Nc1ccc(S(=O)(=O)NCCc2ccc3c(c2)OCCO3)cc1 | . | -6.9 | . | . | -1.5 | .
CC1CCc2nc(NC(=O)CN3CCN(c4ccccc4)CC3)sc2C1 (stereo not given) | -2.7 | 44.1 | -1.2 | -3.4 | -9.0 | .
CCN(CC)CCNC(=O)c1cc2c(-c3ccc(Cl)cc3)nn(C)c2s1 | 2.8 | 1.8 | -3.8 | -8.3 | 85.7* | -26.3
O=C(Nc1cc(Cl)cc2c1-c1ccc(Cl)cc1C2O)C(Cl)Cl (stereo not given) | . | -6.2 | 3.0 | . | 92.9* | 75.7*
COc1ccc(OC)c(NC(=S)NN2CCN(C)CC2)c1 | -9.4 | -6.4 | -2.7 | 1.4 | -2.2 | .
Cc1ccc(NC(=O)c2cc3ccccc3cc2O)cc1 | -0.1 | -0.3 | 22.3* | -7.2 | 70.5* | 72.9*
CC1(C(=O)Nc2cccc(C#N)c2)CCN1C(=O)Cc1ccc(-c2ccccc2)cc1 (stereo not given) | . | 35.9 | . | . | 92.5* | 85.5*
O=C(CCN1C(=O)/C(=C\c2ccccc2)SC1=S)NNC(=O)c1ccncc1 | 7.6 | 2.3 | -1.4 | 2.2 | 52.7* | 4.4 | MPTP swell DR=>100;MPTP counter DR=>80
O=C(NCCc1nc2ccccc2[nH]1)c1ccc(Cl)c([N+](=O)[O-])c1 | -0.7 | 23.5 | -8.3 | -3.9 | 0.8 | .
Cc1cc(C)c(C)c(S(=O)(=O)N2CCN(c3ncnc4ccccc34)CC2)c1C | . | 37.5 | -2.3 | -8.0 | 76.1* | 104.5*
CCOc1ccc(Nc2c3ccccc3nc3ccccc23)cc1 | -9.2 | 7.7 | -0.9 | -7.5 | 95.5* | 85.3*
CCCCOC(=O)c1[nH]c2c(c1C)C(=O)CC(c1cc(OC)c(OC)c(OC)c1)C2 (stereo not given) | -28.5 | 12.3 | -2.2 | -6.9 | 69.9* | 90.2*
O=C(CSc1nc2ccccc2c(=O)n1-c1ccccc1)N1CCc2ccccc2C1 | 6.1 | 22.0 | -1.5 | 0.0 | 83.8* | 74.7*
O=C(NC(Cc1ccccc1)C(=O)O)/C(=C\c1cccc([N+](=O)[O-])c1)NC(=O)c1ccco1 (stereo not given) | -9.4 | 8.1 | -2.5 | -2.3 | 0.0 | .
